The supplement of paper PMC12282887
± gives the standard deviation of the averaged measurements.

What was measured:
Assay in all cases: promoter activity interaction Z-score (Lux/OD deviation from empty-vector control); higher = stronger promoter induction by the compound
[1] = system: E. coli BW25113 acrABp lux reporter
Summary of the method: (§1)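 E. coli BW25113 luxCDABE reporter strains grew at 37°C in 40 µl LB Lennox in 384-well plates, with OD600 and luminescence read every 30 min for 12 h. After integration over 0–8 h for wild type or 1–9 h for deletion strains, wells under 10% of the median growth value were removed. Each score is the Z-transformed residual of growth-normalised luminescence fitted against a control.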

[2] = system: E. coli BW25113 micFp lux reporter
Summary of the method: as §1

[3] = system: E. coli BW25113 ompFp lux reporter
Summary of the method: as §1

[4] = system: E. coli BW25113 robp lux reporter
Summary of the method: as §1

[5] = system: E. coli BW25113 soxSp lux reporter
Summary of the method: as §1

[6] = system: E. coli BW25113 tolCp lux reporter
Summary of the method: as §1

[7] = 0.62 µg/ml, genetic background: wild type
[8] = 0.62 µg/ml, genetic background: ΔmarA
[9] = 0.62 µg/ml, genetic background: Δrob
[10] = 0.62 µg/ml, genetic background: ΔsoxS
[11] = 1.2 µg/ml, genetic background: wild type
[12] = 2.5 µg/ml, genetic background: wild type

SMILES: CC(=O)C(NC(=O)C(C)C(O)C(C)NC(=O)C(NC(=O)c1nc(C(CC(N)=O)NCC(N)C(N)=O)nc(N)c1C)C(O[C@@H]1O[C@@H](CO)[C@@H](O)[C@H](O)[C@]1(C)O[C@@H]1OC(CO)[C@H](O)[C@](O)(C(N)=O)[C@H]1O)c1cnc[nH]1)C(=O)NCCC1=NC(c2nc(C(N)=O)cs2)CS1 (stereo partly drawn) [Phleomycin]
- promoter activity interaction Z-score [1, 7]: 1.07 ± 0.23
- promoter activity interaction Z-score [1, 8]: -0.273 ± 0.32
- promoter activity interaction Z-score [1, 9]: 1.04
- promoter activity interaction Z-score [1, 10]: 0.298 ± 1.3
- promoter activity interaction Z-score [1, 11]: 2.12
- promoter activity interaction Z-score [2, 7]: -0.476 ± 0.019
- promoter activity interaction Z-score [2, 8]: -0.254 ± 0.023
- promoter activity interaction Z-score [2, 9]: -0.0516 ± 0.18
- promoter activity interaction Z-score [2, 10]: -0.651 ± 0.16
- promoter activity interaction Z-score [2, 11]: -1.14 ± 0.14
- promoter activity interaction Z-score [2, 12]: -0.981 ± 0.31
- promoter activity interaction Z-score [3, 7]: 1.83 ± 0.41
- promoter activity interaction Z-score [3, 8]: 0.799 ± 2
- promoter activity interaction Z-score [3, 9]: -0.998
- promoter activity interaction Z-score [3, 10]: 1.46 ± 2.8
- promoter activity interaction Z-score [3, 11]: -0.554
- promoter activity interaction Z-score [4, 7]: -0.5306 ± 0.0049
- promoter activity interaction Z-score [4, 8]: -0.313 ± 0.067
- promoter activity interaction Z-score [4, 9]: -1.12
- promoter activity interaction Z-score [4, 10]: -0.519 ± 0.41
- promoter activity interaction Z-score [4, 11]: -0.94 ± 0.28
- promoter activity interaction Z-score [5, 7]: 0.286 ± 0.032
- promoter activity interaction Z-score [5, 8]: -0.0997 ± 0.0027
- promoter activity interaction Z-score [5, 9]: -0.106 ± 0.024
- promoter activity interaction Z-score [5, 10]: 3.11 ± 2.5
- promoter activity interaction Z-score [5, 11]: -0.481 ± 0.012
- promoter activity interaction Z-score [5, 12]: -0.666 ± 0.31
- promoter activity interaction Z-score [6, 7]: -0.425 ± 0.84
- promoter activity interaction Z-score [6, 8]: -0.832 ± 0.55
- promoter activity interaction Z-score [6, 9]: -0.362 ± 0.33
- promoter activity interaction Z-score [6, 10]: 0.481 ± 0.63
- promoter activity interaction Z-score [6, 11]: -0.433 ± 0.62
- promoter activity interaction Z-score [6, 12]: -1.33 ± 1.2
